# B1: unnamed (peptide)
# chain: ALRRRLPVTRSKINW
# Assays:
# Experiment in all cases: SPOT peptide array binding signal intensity (averaged, normalized) (arbitrary units (background-subtracted, floor 0; scale differs between SH3 domains)); higher = stronger binding of the SH3 domain to the peptide
# AgAbp1 = molecular target: AgAbp1
# Outline: (§1)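 Binding signal is given in arbitrary units that differ between domains and is the normalized, background-subtracted spot intensity averaged across replicates. Each GST-SH3 fusion from one of four yeast species was made in E. coli BL21(DE3), purified on glutathione Sepharose and incubated at 10 μg/ml overnight at 4°C on cellulose-bound synthetic 15-mer peptides in which cysteines were replaced by serines. Detection used anti-GST antibody, an HRP anti-mouse secondary and luminol, followed by imaging and Genespotter quantification.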
# AgBbc1 = molecular target: AgBbc1
# Outline: as §1
# AgBem1-D1 = molecular target: AgBem1-D1
# Outline: as §1
# AgBzz1-D1 = molecular target: AgBzz1-D1
# Outline: as §1
# AgBzz1-D2 = molecular target: AgBzz1-D2
# Outline: as §1
# AgCyk3 = molecular target: AgCyk3
# Outline: as §1
# AgFus1 = molecular target: AgFus1
# Outline: as §1
# AgHof1 = molecular target: AgHof1
# Outline: as §1
# AgHse1 = molecular target: AgHse1
# Outline: as §1
# AgLsb1 = molecular target: AgLsb1
# Outline: as §1
# AgLsb4 = molecular target: AgLsb4
# Outline: as §1
# AgMyo5 = molecular target: AgMyo5
# Outline: as §1
# AgNbp2 = molecular target: AgNbp2
# Outline: as §1
# AgRvs167 = molecular target: AgRvs167
# Outline: as §1
# AgSho1 = molecular target: AgSho1
# Outline: as §1
# AgSla1-D1-D2 = molecular target: AgSla1-D1-D2
# Outline: as §1
# AgSla1-D3 = molecular target: AgSla1-D3
# Outline: as §1
# CaAbp1-D1 = molecular target: CaAbp1-D1
# Outline: as §1
# CaAbp1-D2 = molecular target: CaAbp1-D2
# Outline: as §1
# CaBbc1 = molecular target: CaBbc1
# Outline: as §1
# CaBem1-D1 = molecular target: CaBem1-D1
# Outline: as §1
# CaBzz1-D1 = molecular target: CaBzz1-D1
# Outline: as §1
# CaBzz1-D2 = molecular target: CaBzz1-D2
# Outline: as §1
# CaCyk3 = molecular target: CaCyk3
# Outline: as §1
# CaFus1 = molecular target: CaFus1
# Outline: as §1
# CaHof1 = molecular target: CaHof1
# Outline: as §1
# CaHse1 = molecular target: CaHse1
# Outline: as §1
# CaLsb1 = molecular target: CaLsb1
# Outline: as §1
# CaLsb4 = molecular target: CaLsb4
# Outline: as §1
# CaMyo5 = molecular target: CaMyo5
# Outline: as §1
# CaNbp2 = molecular target: CaNbp2
# Outline: as §1
# CaRvs167 = molecular target: CaRvs167
# Outline: as §1
# CaRvs167-3 = molecular target: CaRvs167-3
# Outline: as §1
# CaSho1 = molecular target: CaSho1
# Outline: as §1
# CaSla1-D1-D2 = molecular target: CaSla1-D1-D2
# Outline: as §1
# CaSla1-D3 = molecular target: CaSla1-D3
# Outline: as §1
# ScAbp1 = molecular target: ScAbp1
# Outline: as §1
# ScBbc1 = molecular target: ScBbc1
# Outline: as §1
# ScBem1-D1 = molecular target: ScBem1-D1
# Outline: as §1
# ScBzz1-D1 = molecular target: ScBzz1-D1
# Outline: as §1
# ScBzz1-D2 = molecular target: ScBzz1-D2
# Outline: as §1
# ScCyk3 = molecular target: ScCyk3
# Outline: as §1
# ScFus1 = molecular target: ScFus1
# Outline: as §1
# ScHof1 = molecular target: ScHof1
# Outline: as §1
# ScHse1 = molecular target: ScHse1
# Outline: as §1
# ScLsb1 = molecular target: ScLsb1
# Outline: as §1
# ScLsb2 = molecular target: ScLsb2
# Outline: as §1
# ScLsb3 = molecular target: ScLsb3
# Outline: as §1
# ScLsb4 = molecular target: ScLsb4
# Outline: as §1
# ScMyo3 = molecular target: ScMyo3
# Outline: as §1
# ScMyo5 = molecular target: ScMyo5
# Outline: as §1
# ScNbp2 = molecular target: ScNbp2
# Outline: as §1
# ScPex13 = molecular target: ScPex13
# Outline: as §1
# ScRvs167 = molecular target: ScRvs167
# Outline: as §1
# ScSho1 = molecular target: ScSho1
# Outline: as §1
# ScSla1-D1-D2 = molecular target: ScSla1-D1-D2
# Outline: as §1
# ScSla1-D3 = molecular target: ScSla1-D3
# Outline: as §1
# SpAbp1-D1 = molecular target: SpAbp1-D1
# Outline: as §1
# SpBbc1 = molecular target: SpBbc1
# Outline: as §1
# SpBzz1-D1 = molecular target: SpBzz1-D1
# Outline: as §1
# SpBzz1-D2 = molecular target: SpBzz1-D2
# Outline: as §1
# SpCyk3 = molecular target: SpCyk3
# Outline: as §1
# SpHof1 = molecular target: SpHof1
# Outline: as §1
# SpHof1-2 = molecular target: SpHof1-2
# Outline: as §1
# SpHof1-3 = molecular target: SpHof1-3
# Outline: as §1
# SpHse1 = molecular target: SpHse1
# Outline: as §1
# SpLsb1 = molecular target: SpLsb1
# Outline: as §1
# SpLsb4 = molecular target: SpLsb4
# Outline: as §1
# SpMyo1 = molecular target: SpMyo1
# Outline: as §1
# SpNbp2 = molecular target: SpNbp2
# Outline: as §1
# SpPex13 = molecular target: SpPex13
# Outline: as §1
# SpRvs167 = molecular target: SpRvs167
# Outline: as §1
# SpSla1-D1-D2 = molecular target: SpSla1-D1-D2
# Outline: as §1
# SpSla1-D3 = molecular target: SpSla1-D3
# Outline: as §1
binder,measurement,setting,value
B1,SPOT peptide array binding signal intensity,AgAbp1,348
same,SPOT peptide array binding signal intensity,AgBbc1,122
same,SPOT peptide array binding signal intensity,AgBem1-D1,140
same,SPOT peptide array binding signal intensity,AgBzz1-D1,43
same,SPOT peptide array binding signal intensity,AgBzz1-D2,60
same,SPOT peptide array binding signal intensity,AgCyk3,9.5
same,SPOT peptide array binding signal intensity,AgFus1,583
same,SPOT peptide array binding signal intensity,AgHof1,71.8
same,SPOT peptide array binding signal intensity,AgHse1,1170
same,SPOT peptide array binding signal intensity,AgLsb1,9.75
same,SPOT peptide array binding signal intensity,AgLsb4,189
same,SPOT peptide array binding signal intensity,AgMyo5,≤ 0
same,SPOT peptide array binding signal intensity,AgNbp2,346
same,SPOT peptide array binding signal intensity,AgRvs167,19.5
same,SPOT peptide array binding signal intensity,AgSho1,79
same,SPOT peptide array binding signal intensity,AgSla1-D1-D2,840
same,SPOT peptide array binding signal intensity,AgSla1-D3,5.5
same,SPOT peptide array binding signal intensity,CaAbp1-D1,1340
same,SPOT peptide array binding signal intensity,CaAbp1-D2,526
same,SPOT peptide array binding signal intensity,CaBbc1,302
same,SPOT peptide array binding signal intensity,CaBem1-D1,35
same,SPOT peptide array binding signal intensity,CaBzz1-D1,104
same,SPOT peptide array binding signal intensity,CaBzz1-D2,151
same,SPOT peptide array binding signal intensity,CaCyk3,53.5
same,SPOT peptide array binding signal intensity,CaFus1,1200
same,SPOT peptide array binding signal intensity,CaHof1,1
same,SPOT peptide array binding signal intensity,CaHse1,60
same,SPOT peptide array binding signal intensity,CaLsb1,1.5
same,SPOT peptide array binding signal intensity,CaLsb4,195
same,SPOT peptide array binding signal intensity,CaMyo5,5.5
same,SPOT peptide array binding signal intensity,CaNbp2,712
same,SPOT peptide array binding signal intensity,CaRvs167,48.5
same,SPOT peptide array binding signal intensity,CaRvs167-3,197
same,SPOT peptide array binding signal intensity,CaSho1,1180
same,SPOT peptide array binding signal intensity,CaSla1-D1-D2,491
same,SPOT peptide array binding signal intensity,CaSla1-D3,11.5
same,SPOT peptide array binding signal intensity,ScAbp1,59
same,SPOT peptide array binding signal intensity,ScBbc1,45.5
same,SPOT peptide array binding signal intensity,ScBem1-D1,20
same,SPOT peptide array binding signal intensity,ScBzz1-D1,23
same,SPOT peptide array binding signal intensity,ScBzz1-D2,27
same,SPOT peptide array binding signal intensity,ScCyk3,160
same,SPOT peptide array binding signal intensity,ScFus1,784
same,SPOT peptide array binding signal intensity,ScHof1,2.5
same,SPOT peptide array binding signal intensity,ScHse1,1800
same,SPOT peptide array binding signal intensity,ScLsb1,26.8
same,SPOT peptide array binding signal intensity,ScLsb2,15.5
same,SPOT peptide array binding signal intensity,ScLsb3,658
same,SPOT peptide array binding signal intensity,ScLsb4,25
same,SPOT peptide array binding signal intensity,ScMyo3,3.5
same,SPOT peptide array binding signal intensity,ScMyo5,3.5
same,SPOT peptide array binding signal intensity,ScNbp2,616
same,SPOT peptide array binding signal intensity,ScPex13,2.25
same,SPOT peptide array binding signal intensity,ScRvs167,155
same,SPOT peptide array binding signal intensity,ScSho1,1460
same,SPOT peptide array binding signal intensity,ScSla1-D1-D2,713
same,SPOT peptide array binding signal intensity,ScSla1-D3,23
same,SPOT peptide array binding signal intensity,SpAbp1-D1,794
same,SPOT peptide array binding signal intensity,SpBbc1,10
same,SPOT peptide array binding signal intensity,SpBzz1-D1,381
same,SPOT peptide array binding signal intensity,SpBzz1-D2,0.5
same,SPOT peptide array binding signal intensity,SpCyk3,69.5
same,SPOT peptide array binding signal intensity,SpHof1,357
same,SPOT peptide array binding signal intensity,SpHof1-2,80.8
same,SPOT peptide array binding signal intensity,SpHof1-3,790
same,SPOT peptide array binding signal intensity,SpHse1,766
same,SPOT peptide array binding signal intensity,SpLsb1,16.2
same,SPOT peptide array binding signal intensity,SpLsb4,553
same,SPOT peptide array binding signal intensity,SpMyo1,10.2
same,SPOT peptide array binding signal intensity,SpNbp2,716
same,SPOT peptide array binding signal intensity,SpPex13,23
same,SPOT peptide array binding signal intensity,SpRvs167,72.5
same,SPOT peptide array binding signal intensity,SpSla1-D1-D2,≤ 0
same,SPOT peptide array binding signal intensity,SpSla1-D3,41.5

# Reference: the supplement of paper PMC4466140
